Here are results for 20 compounds from PubChem BioAssay.

Experiment [1] is described as follows: antimalarial activity against Dd2 strain (AID 2302;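 active = growth inhibition above 50% at the single 2 µM test dose, taken to imply half-maximal potency below 2 µM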;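 note: 0% = DMSO untreated growth and 100% = chloroquine plus artemisinin killed control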). The following applies: P. falciparum Dd2 in RBCs, LDH growth readout, 72 h; at 2 µM; active compounds read high.
Experiment [2] can be described thus: HepG2 cytotoxicity, primary screen, cytotoxicity control for P. falciparum antimalarial project, cell-based, ATP luminescence (AID 2303;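 active = inhibition above 50%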;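 note: 0% = DMSO wells and 100% = digitonin-killed cells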). The settings on record: HepG2 viability, 24-48 h, at 10 µM, active compounds read high.
Experiment [3] deals with L-lactate dehydrogenase (Plasmodium falciparum (isolate CDC / Honduras)) (UniProt Q27743). The experiment is described as follows: PfLDH activity inhibition – cell lysate, 3D7 strain, counter-screen for P. falciparum growth inhibition project (AID 2304).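 Note: 0% = vehicle and 100% = reference inhibitor.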 The settings on record: P. falciparum 3D7 crude extract, LDH APAD/NBT absorbance; at 2 µM; active compounds read high.
L-lactate dehydrogenase (Plasmodium falciparum (isolate CDC / Honduras)), sequence (Q27743 whole entry, looked up): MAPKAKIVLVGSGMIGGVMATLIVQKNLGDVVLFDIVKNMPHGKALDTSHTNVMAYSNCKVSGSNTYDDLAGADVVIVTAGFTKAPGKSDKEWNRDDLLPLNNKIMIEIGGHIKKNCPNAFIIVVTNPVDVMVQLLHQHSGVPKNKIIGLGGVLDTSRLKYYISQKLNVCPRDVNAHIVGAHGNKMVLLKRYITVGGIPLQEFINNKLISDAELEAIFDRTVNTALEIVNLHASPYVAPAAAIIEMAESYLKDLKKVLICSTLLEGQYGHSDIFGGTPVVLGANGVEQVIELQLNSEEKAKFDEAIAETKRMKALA
Experiment [4] in a line: inhibition of 3D7 malaria parasite growth – strain 3D7 (AID 2306).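 Note: 0% = DMSO wells and 100% = chloroquine plus artemisinin control wells.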 The settings on record: P. falciparum 3D7 erythrocytic growth, LDH absorbance, 72 h; at 2 µM; active compounds read high.
The target in experiment [5] is Calcium-dependent protein kinase 1 (Plasmodium falciparum (isolate 3D7)) (UniProt P62344). The experiment is described as follows: PfCDPK1 kinase inhibitors, biochemical, TCAMS library (AID 1159585; cut-off not given, nearly all actives have IC50 up to about 0.98 µM;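 note: inhibitors leave more ATP so luminescence rises with inhibition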). The following applies: recombinant PfCDPK1, Kinase-Glo ATP depletion luminescence.
Calcium-dependent protein kinase 1 (Plasmodium falciparum (isolate 3D7)), sequence (P62344 whole entry, looked up): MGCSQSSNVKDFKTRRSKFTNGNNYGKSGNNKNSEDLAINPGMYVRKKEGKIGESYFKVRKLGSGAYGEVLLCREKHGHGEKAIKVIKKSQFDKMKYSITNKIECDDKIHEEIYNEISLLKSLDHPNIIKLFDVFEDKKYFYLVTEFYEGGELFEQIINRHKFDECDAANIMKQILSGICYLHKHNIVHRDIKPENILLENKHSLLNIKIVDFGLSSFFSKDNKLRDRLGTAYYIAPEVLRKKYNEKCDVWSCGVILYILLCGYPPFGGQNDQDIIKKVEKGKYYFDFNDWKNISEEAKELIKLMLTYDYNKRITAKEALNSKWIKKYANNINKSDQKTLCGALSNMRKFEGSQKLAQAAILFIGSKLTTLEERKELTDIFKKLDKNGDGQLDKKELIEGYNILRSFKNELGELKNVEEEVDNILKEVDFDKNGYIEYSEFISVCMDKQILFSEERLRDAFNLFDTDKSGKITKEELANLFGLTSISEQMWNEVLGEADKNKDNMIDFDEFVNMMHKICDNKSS
Experiment [6] has as its target Plasmodium falciparum protein kinase 6 (PK6, PF3D7_1337100) (UniProt Q8IDW1). Nature of the experiment: PfPK6 kinase inhibitors, biochemical, TCAMS library (AID 1159586). The settings on record: recombinant PfPK6, Kinase-Glo ATP depletion luminescence.
Experiment [7] concerns the target Protein kinase 7 (PK7), Plasmodium falciparum 3D7 (PF3D7_0213400) (UniProt Q7YTF7). Nature of the experiment: inhibition of Plasmodium PK7 catalytic activity – biochemical, TCAMS antimalarial set, Kinase-Glo luminescence (AID 1159587). The following applies: recombinant PfPK7, Kinase-Glo ATP depletion luminescence.
Experiment [8] deals with Calcium-dependent protein kinase 4 (Plasmodium falciparum (isolate 3D7)) (UniProt Q8IBS5). The experiment is described as follows: PfCDPK4 kinase inhibitors, biochemical, TCAMS library (AID 1159588; cut-off not given, nearly all actives have IC50 up to about 0.91 µM). The settings on record: recombinant PfCDPK4, Kinase-Glo ATP depletion luminescence.
Calcium-dependent protein kinase 4 (Plasmodium falciparum (isolate 3D7)), sequence (Q8IBS5 whole entry, looked up): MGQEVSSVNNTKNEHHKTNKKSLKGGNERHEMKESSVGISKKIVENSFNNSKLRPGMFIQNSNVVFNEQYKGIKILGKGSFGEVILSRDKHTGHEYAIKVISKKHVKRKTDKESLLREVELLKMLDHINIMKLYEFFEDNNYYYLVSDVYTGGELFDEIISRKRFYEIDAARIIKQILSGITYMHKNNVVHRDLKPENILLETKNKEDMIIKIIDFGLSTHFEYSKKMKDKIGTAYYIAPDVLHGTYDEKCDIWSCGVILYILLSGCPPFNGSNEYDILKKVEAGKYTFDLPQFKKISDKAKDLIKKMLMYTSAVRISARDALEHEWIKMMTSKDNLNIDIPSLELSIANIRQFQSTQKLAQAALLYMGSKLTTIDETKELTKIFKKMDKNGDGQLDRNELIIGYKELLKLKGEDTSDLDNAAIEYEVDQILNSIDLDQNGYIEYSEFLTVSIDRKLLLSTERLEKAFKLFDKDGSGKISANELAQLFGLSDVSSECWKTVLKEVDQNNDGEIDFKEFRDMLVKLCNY

Values without a mark were called inactive. For some of these results: Measured potencies and affinities stand elsewhere. Active and inactive are the calls of the source. Unless noted, the rule behind the calls is not given here.

Protein kinase 7 (PK7), Plasmodium falciparum 3D7 (PF3D7_0213400), sequence (Q7YTF7 1-343): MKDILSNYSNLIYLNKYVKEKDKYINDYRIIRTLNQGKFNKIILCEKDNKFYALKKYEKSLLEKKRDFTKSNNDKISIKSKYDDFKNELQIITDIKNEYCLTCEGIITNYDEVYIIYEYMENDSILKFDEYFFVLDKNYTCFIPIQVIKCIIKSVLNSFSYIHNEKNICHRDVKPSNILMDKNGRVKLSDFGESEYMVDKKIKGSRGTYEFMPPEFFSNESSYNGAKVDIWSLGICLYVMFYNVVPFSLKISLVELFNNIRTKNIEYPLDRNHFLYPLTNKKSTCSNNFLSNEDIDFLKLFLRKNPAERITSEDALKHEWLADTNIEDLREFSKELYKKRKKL
Plasmodium falciparum protein kinase 6 (PK6, PF3D7_1337100), sequence (Q8IDW1 1-305): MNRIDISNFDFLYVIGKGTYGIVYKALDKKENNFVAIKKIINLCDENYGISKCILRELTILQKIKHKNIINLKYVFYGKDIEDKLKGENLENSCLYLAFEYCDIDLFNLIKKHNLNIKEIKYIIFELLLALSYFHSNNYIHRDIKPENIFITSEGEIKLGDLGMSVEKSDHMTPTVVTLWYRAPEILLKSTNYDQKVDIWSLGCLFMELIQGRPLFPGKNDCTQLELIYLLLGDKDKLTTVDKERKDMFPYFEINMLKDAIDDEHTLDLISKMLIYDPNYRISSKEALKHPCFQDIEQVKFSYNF

For the compound `CC1(C)N=C(N)N=C(N)N1c1ccc(Oc2ccc(Cl)cc2)c(Cl)c1`, the growth inhibition in experiment [1] was 20%; in experiment [4], 97% (active). The inhibition is 13% in experiment [2] and -2% in experiment [3]. Moreover, the result in experiment [5], in experiment [6], in experiment [7] and in experiment [8] was inactive.
Turning to `C=CCc1cccc(CN2CCC(c3cc(=O)[nH]c(-c4ccccn4)n3)CC2)c1O`, the growth inhibition in experiment [1] was 75% (active); in experiment [4], 91% (active). Moreover, the inhibition in experiment [2] was 46%; in experiment [3] it was -2%. Besides, the outcome in experiment [5], in experiment [6], in experiment [7] and in experiment [8] was inactive.
As for `Cn1c(N)c(C(=O)CSc2ncc(-c3ccc(F)cc3)n2Cc2ccccc2)c(=O)n(C)c1=O`, the results for the growth inhibition in experiment [1] and in experiment [4] were 66% (active) and 88% (active), respectively. The inhibition was 11% in experiment [2] and 1% in experiment [3]. Moreover, the result in experiment [5], in experiment [6], in experiment [7] and in experiment [8] was inactive.
In the case of `CC12CCC(=O)N1C(C(=O)Nc1cccc(C(=O)Nc3cccc(C(F)(F)F)c3)c1)CS2` (stereo not given), the values for the growth inhibition in experiment [1] and in experiment [4] were 89% (active) and 92% (active), respectively. The inhibition was 6% in experiment [2] and -3% in experiment [3]. The result in experiment [5], in experiment [6], in experiment [7] and in experiment [8] was inactive.
`O=C(Nc1ccc(-c2nc3ccccc3[nH]2)cc1)C1CCCN(CC2CC2)C1` (stereo not given): the growth inhibition in experiment [1] is 8%; in experiment [4], 89% (active). Further, the inhibition was 6% in experiment [2] and 0% in experiment [3]. The result in experiment [5], in experiment [6], in experiment [7] and in experiment [8] was inactive.
With `O=C(Nc1nc(-c2ccccn2)cc2ccccc12)c1cccc(Cl)c1`, the growth inhibition in experiment [1] was 72% (active); in experiment [4] it was 96% (active). For the same compound, the inhibition was 59% (active) in experiment [2] and -3% in experiment [3]. Moreover, the outcome in experiment [5], in experiment [6], in experiment [7] and in experiment [8] was inactive.
Regarding `CN1CCCC(CN2CCN(Cc3cccc(-c4ccc(-c5nc6ccccc6[nH]5)cc4)c3)CC2)C1` (stereo not given), the growth inhibition was 101% (active) in experiment [1] and 100% (active) in experiment [4]. Moreover, the inhibition in experiment [2] is 73% (active); in experiment [3], -2%. Moreover, the result in experiment [5], in experiment [6], in experiment [7] and in experiment [8] was inactive.
Take `FC(F)(F)c1ccc2nc(-c3ccc(-c4ccc(CNCCc5ccncc5)cc4)cc3)[nH]c2c1`: the growth inhibition in experiment [1] and in experiment [4] was 100% (active) in each case. Moreover, the figures for the inhibition in experiment [2] and in experiment [3] were 26% and 6%, respectively. Moreover, the result in experiment [5], in experiment [6], in experiment [7] and in experiment [8] was inactive.
Consider `Nc1nc(N)c2c(Oc3cccnc3)cccc2n1`, for which the growth inhibition in experiment [1] was -1%; in experiment [4] it was 93% (active). Further, the results for the inhibition in experiment [2] and in experiment [3] were 65% (active) and 6%, respectively. Also, the result in experiment [5], in experiment [6], in experiment [7] and in experiment [8] was inactive.
For `Cc1ccccc1C1CCN(C2CCC(NC(=O)/C=C/c3ccc(C#N)cc3)CC2)CC1` (stereo not given), the figures for the growth inhibition in experiment [1] and in experiment [4] were 13% and 87% (active), respectively. Also, the inhibition in experiment [2] was 39%; in experiment [3], 0%. Also, the outcome in experiment [5], in experiment [6], in experiment [7] and in experiment [8] was inactive.
Take `Clc1ccc2c(N3CCN(CCN4CCN(c5ccnc6cc(Cl)ccc56)CC4)CC3)ccnc2c1`: the growth inhibition in experiment [1] was 100% (active); in experiment [4], 99% (active). Also, the inhibition in experiment [2] was 10%; in experiment [3] it was 1%. Also, the outcome in experiment [5], in experiment [6], in experiment [7] and in experiment [8] was inactive.
Turning to `COc1ccc2nccc(N3CCC(SCCNS(=O)(=O)c4ccc5c(c4)OCCO5)C3)c2n1` (stereo not given), the values for the growth inhibition in experiment [1] and in experiment [4] were 87% (active) and 94% (active), respectively. The inhibition in experiment [2] was 36%; in experiment [3], 5%. Moreover, the outcome in experiment [5], in experiment [6], in experiment [7] and in experiment [8] was inactive.
For the compound `CN(C)CCOc1ccnc2ccc(NC(=O)Cc3ccc(-c4ccncc4)c4ccccc34)cc12`, the growth inhibition in experiment [1] and in experiment [4] was 100% (active) throughout. Further, the inhibition was 10% in experiment [2] and -6% in experiment [3]. Also, the result in experiment [5], in experiment [6], in experiment [7] and in experiment [8] was inactive.
As for `COc1ccc(-c2cnc(NCc3ccccc3)nc2)cc1CNC1CCN(C)CC1`, the growth inhibition in experiment [1] is 64% (active); in experiment [4], 96% (active). In addition, the values for the inhibition in experiment [2] and in experiment [3] were 19% and 1%, respectively. The result in experiment [5], in experiment [6], in experiment [7] and in experiment [8] was inactive.
Consider `CC1CCCCN1S(=O)(=O)c1ccc(NC(=O)c2cc(-c3ccccc3O)n[nH]2)cc1` (stereo not given), for which the values for the growth inhibition in experiment [1] and in experiment [4] were 96% (active) and 90% (active), respectively. The inhibition is 26% in experiment [2] and -1% in experiment [3]. Further, the result in experiment [5], in experiment [6], in experiment [7] and in experiment [8] was inactive.
`FC(F)(F)c1ccc(NC(=S)N2CCC(CCN3CCC(c4c[nH]c5ccccc45)CC3)CC2)cc1`: the growth inhibition is 37% in experiment [1] and 98% (active) in experiment [4]. The inhibition was 44% in experiment [2] and 0% in experiment [3]. The outcome in experiment [5], in experiment [6], in experiment [7] and in experiment [8] was inactive.
For `CCN(CCCNc1nc(=S)[nH]c2cc(OC)c(OC)cc12)c1ccccc1`, the growth inhibition in experiment [1] is 23%; in experiment [4], 100% (active). The inhibition was 14% in experiment [2] and -2% in experiment [3]. The result in experiment [5], in experiment [6], in experiment [7] and in experiment [8] was inactive.
As to `O=C(/C=C/c1ccc(Cl)c(Cl)c1)NCCCCCN1CCCC(CNC(=O)Nc2ccc(Oc3ccccc3)cc2)C1` (stereo not given), the growth inhibition in experiment [1] is 6%; in experiment [4], 99% (active). Further, the inhibition is 26% in experiment [2] and -2% in experiment [3]. The outcome in experiment [5], in experiment [6], in experiment [7] and in experiment [8] was inactive.
Consider `CCN(CCCN1CCCCC1)c1cc(C)nc(Nc2ccc(Cl)c(C(F)(F)F)c2)n1`, for which the growth inhibition was 55% (active) in experiment [1] and 96% (active) in experiment [4]. In addition, the inhibition in experiment [2] was 43%; in experiment [3], 2%. In addition, the result in experiment [5], in experiment [6], in experiment [7] and in experiment [8] was inactive.
As for `COc1ccc2nccc([C@@H](O)CN3CC[C@H](NCc4nc5c(cc4Cl)OCC(=O)N5)[C@H](F)C3)c2c1`, the growth inhibition in experiment [1] was 29%; in experiment [4] it was 84% (active). For the same compound, the inhibition in experiment [2] and in experiment [3] was 4% throughout. Besides, the result in experiment [5], in experiment [6], in experiment [7] and in experiment [8] was inactive.
